From PubChem BioAssay (EPA / NIEHS) come the findings set out here.

Activity calls are given as the source filed them. Rule for the calls: active = hit-call score of the fitted dose curve at least 0.9, where 1 is the maximum; inactive = score below 0.9.

Read-out in assay [1]: Human Leukocyte Antigen - DR isotype (HLADR), HLA-DRA (gene 3122)
The assay can be described thus: BSK_CASM3C_HLADR: BioMAP Diversity Plus: CASM3C Assay for Human Leukocyte Antigen - DR isotype (HLADR) Biomarker Activity (AID 2283043).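 Note: cell-surface HLA-DR protein level quantified by ELISA.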 As to conditions: primary human coronary artery smooth muscle cells; actives raise or lower the signal.

Read-out in assay [2]: Macrophage colony-stimulating factor (MCSF), CSF1 (gene 1435)
The assay can be described thus: BSK_CASM3C_MCSF: BioMAP Diversity Plus: CASM3C Assay for Macrophage colony-stimulating factor (MCSF) Biomarker Activity (AID 2283044).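 Note: M-CSF protein amount quantified by ELISA after 24 h exposure.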 As to conditions: primary human coronary artery smooth muscle cells; actives raise or lower the signal.

Read-out in assay [3]: Low-density lipoprotein receptor (LDLR), LDLR (gene 3949)
The assay can be described thus: BSK_CASM3C_LDLR: BioMAP Diversity Plus: CASM3C Assay for Low-density lipoprotein receptor (LDLR) Biomarker Activity (AID 2283045).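 Note: LDLR protein level on the cell surface quantified by ELISA.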 As to conditions: primary human coronary artery smooth muscle cells; actives raise or lower the signal.

Read-out in assay [4]: Monocyte Chemoattractant Protein-1 (MCP1), CCL2 (gene 6347)
In words: BSK_CASM3C_MCP1: BioMAP Diversity Plus: CASM3C Assay for Monocyte Chemoattractant Protein-1 (MCP1) Biomarker Activity (AID 2283046).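 Note: MCP-1 level quantified by ELISA 24 h after dosing.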 As to conditions: primary human coronary artery smooth muscle cells; actives raise or lower the signal.

Assay [5] is described as follows: BSK_CASM3C_Proliferation: Cell Proliferation Assessment in the BioMAP Diversity Plus: CASM3C Assay (AID 2283047).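 Note: sulforhodamine B total protein stain as relative cell number at 560 nm; sub-confluent cells exposed 48 h before staining; fitted both ways against DMSO so gain or loss of cell number.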 As to conditions: primary human coronary artery smooth muscle cells.
Read-out in assay [6]: Monokine induced gamma interferon (MIG), CXCL9 (gene 4283)
In words: BSK_CASM3C_MIG: BioMAP Diversity Plus: CASM3C Assay for Monokine induced gamma interferon (MIG) Biomarker Activity (AID 2283048).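 Note: MIG protein level measured by ELISA.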 To be noted: primary human coronary artery smooth muscle cells; actives raise or lower the signal.

Read-out in assay [7]: serum amyloid A (SAA), SAA1 (gene 6288)
The assay can be described thus: BSK_CASM3C_SAA: BioMAP Diversity Plus: CASM3C Assay for serum amyloid A (SAA) Biomarker Activity (AID 2283049).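 Note: SAA protein level quantified by ELISA.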 As to conditions: primary human coronary artery smooth muscle cells; actives raise or lower the signal.

Assay [8] is described as follows: BSK_CASM3C_SRB: Viability Assessment in the BioMAP Diversity Plus: CASM3C Assay (AID 2283050).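 Note: total protein by SRB staining as cytotoxicity measure in parallel cultures; cells exposed to compound for 24 h.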 As to conditions: primary human coronary artery smooth muscle cells.
Read-out in assay [9]: Thrombomodulin, THBD (gene 7056)
In words: BSK_CASM3C_Thrombomodulin: BioMAP Diversity Plus: CASM3C Assay for Thrombomodulin Biomarker Activity (AID 2283051).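 Note: thrombomodulin protein level measured by ELISA 24 h after dosing.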 As to conditions: primary human coronary artery smooth muscle cells; actives raise or lower the signal.

Read-out in assay [10]: Tissue Factor, F3 (gene 2152)
The assay can be described thus: BSK_CASM3C_TissueFactor: BioMAP Diversity Plus: CASM3C Assay for Tissue Factor Biomarker Activity (AID 2283052).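 Note: cell surface tissue factor protein level read by ELISA.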 To be noted: primary human coronary artery smooth muscle cells; actives raise or lower the signal.

In the case of `COC(=O)c1c(Cl)c(Cl)c(C(=O)OC)c(Cl)c1Cl`, the result in [1], in [2], in assay [3], in [4], in assay [5] and in [6] was inactive. For the same molecule, the outcome in [7], in assay [8], in [9] and in assay [10] was inactive.
In general, AC50 refers to the concentration giving half of the maximal activity seen. As to `O=P(OC(CCl)CCl)(OC(CCl)CCl)OC(CCl)CCl`, the outcome in [1], in assay [2], in assay [3], in assay [4], in [6] and in assay [7] was inactive. In addition, the result in assay [8] and in [10] was inactive. Further, the AC50 in [5] is 20 µM (active); in assay [9], 15.7 µM (active).
For `Cn1c(=O)cc(Oc2ccc(F)cc2F)c2cnc(NCC(C)(C)O)nc21`, the AC50 in assay [1] was 1.42 µM (active); in [7], 3.97 µM (active). Also, the outcome in [2], in assay [3], in assay [4], in assay [5], in assay [6] and in assay [8] was inactive. Also, the result in assay [9] and in assay [10] was inactive.
